In ChEMBL document CHEMBL3988442, “University of Dundee, Small-Polar-MMV Screening Library” (2021):

Legend:
[1] = molecular target: T1, Aspartate--tRNA(Asp/Asn) ligase (Mycobacterium tuberculosis (strain ATCC 25618 / H37Rv)) (UniProt P9WFW3); test: Assay for Asp RNA synthetase-1 from Mycobacterium tuberculosis; format: functional; set-up: scale not given: direction of the effect not stated beside the values; conditions: 30 µM; note: in the data most compounds retested in dose-response had high values
T1 sequence (whole entry): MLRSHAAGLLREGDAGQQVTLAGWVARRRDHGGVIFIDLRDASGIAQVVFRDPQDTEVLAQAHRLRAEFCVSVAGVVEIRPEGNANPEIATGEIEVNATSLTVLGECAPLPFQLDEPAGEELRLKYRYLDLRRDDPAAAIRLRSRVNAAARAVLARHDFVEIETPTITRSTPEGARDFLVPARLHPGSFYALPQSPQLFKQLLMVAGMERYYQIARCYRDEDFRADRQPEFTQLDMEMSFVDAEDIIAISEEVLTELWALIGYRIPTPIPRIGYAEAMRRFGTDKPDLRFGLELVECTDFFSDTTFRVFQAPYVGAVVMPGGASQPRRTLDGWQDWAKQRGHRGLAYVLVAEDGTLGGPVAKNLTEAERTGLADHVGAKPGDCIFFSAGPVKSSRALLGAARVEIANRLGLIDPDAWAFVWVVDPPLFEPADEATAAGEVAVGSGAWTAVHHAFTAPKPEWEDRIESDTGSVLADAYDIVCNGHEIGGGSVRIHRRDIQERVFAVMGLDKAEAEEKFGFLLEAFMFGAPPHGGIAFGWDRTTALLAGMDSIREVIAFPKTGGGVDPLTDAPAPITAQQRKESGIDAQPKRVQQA

[2] = molecular target: Shiga toxin 2 (Escherichia coli O157:H7) (UniProt P09385+P09386); test: E. coli 0.157:H7 Shiga Toxin SOP - stx2 screening assay; format: functional; set-up: scale not given: direction of the effect not stated beside the values; conditions: 30 µM

SMILES | Percent Effect [1] [%] | Percent Effect [2] [%]
Cc1noc(Cl)c1CCC(=O)N1CCCCC1Cn1cccn1 (centres undefined) | 1.35 | -6.37
Cn1cnnc1C1CCCN(C(=O)c2n[nH]c3ccccc23)C1 (centres undefined) | -3.14 | -4.11
CCCc1n[nH]c(C2CN(CCCOc3ccccc3)CCO2)n1 (centres undefined) | 0.946 | 5.54
COc1cccc(C(=O)NCCCN2CCc3ccccc3C2)c1OC | -2.13 | -9.33
COc1ccc(CC(=O)N2CCCCC2Cn2cccn2)cc1OC (centres undefined) | -2.34 | -6.84
N#Cc1ccc(CNCC2CCN(CCO)CC2)cc1 | 5.92 | -29.9
Cc1ccc(S(=O)(=O)N2CCc3nc(C4CCNCC4)ncc3C2)cc1 | -1.21 | 8.71
COc1ccccc1OCC(=O)NS(=O)(=O)c1ccccc1F | 0.814 | -7.18
CCc1nnc(CNCC2CCCN2c2cccnn2)o1 (centres undefined) | -1.12 | -52.3
CC(C)S(=O)(=O)NCC1CCCN(C(=O)c2ccc3c(c2)CCC3)C1 (centres undefined) | 6.5 | 1.33
c1cnc(NCc2ncn3c2CN(Cc2cccnc2)CCC3)nc1 | -2.66 | -5.14
Cn1cc(CN2CCOCC3(C2)CN(c2ccccc2)C(=O)CO3)cn1 (centres undefined) | 5.42 | 4.18
COc1ccc(CCC(=O)NC2CCC(O)CC2)cc1OC (centres undefined) | -2.67 | 33
Cc1noc([C@@H]2C[C@H]3OCC[C@H]3N(S(=O)(=O)c3cccnc3)C2)n1 | -1.34 | -21.9
Cc1nc(C)n(CC2CCCN(CCOc3cccc(C#N)c3)C2)n1 (centres undefined) | 2 | 12.2
c1cc(OCc2ccc3c(c2)OCCO3)ccc1CNC1CC1 | -1.05 | -54.3
O=C(CCc1ccccc1F)NS(=O)(=O)c1ccc2c(c1)OCCCO2 | 2.29 | -13.9
